Assay results taken from PubChem BioAssay.
Several values for one entry are separate records, joined by “and”; a condition that tells them apart may be missing. Equal values may be shown once. Activity calls are given as the source filed them.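 The calls were made as follows, unless noted: active = thallium flux through the channel raised or lowered by more than 3 SD from vehicle-only wells, actives on both sides; inactive = the rest.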

Experiments:
[1] = Wnt pathway potentiators raising nuclear beta-catenin – imaging, WNT3A-conditioned medium, mouse C2C12, NPC library, primary screen (AID 1117326; in the data active = nuclear beta-catenin stimulation mostly above about 4.2%, no sharp cut-off; inactive = mostly below about 10%); conditions: stronger effect = higher value
[2] = stimulators of insulin release from INS-1E, primary screen, cell-based, 5 mM glucose, NPC library (AID 1117329;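 active = compound raises insulin release from rat beta cells at 5 mM glucose, no numeric limit stated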); conditions: rat INS-1E insulin secretion, at 10 µM, stronger effect = higher value
[3] = growth inhibition of GSK3B-pretreated HCT116 cells – cell-based, CellTiter-Glo, 0.2 to 20 µM (AID 1117336;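 active = compounds lowering colon cancer cell viability after pretreatment blocking the GSK3B kinase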); conditions: HCT116 viability after GSK3B inhibitor, at 20 µM, stronger effect = higher value
[4] = inhibition of endothelial tube formation, primary screen, imaging, VEGF stimulated, CD31 staining, tube area, NPC library (AID 1117340;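 active = compound that reduces growth-factor-driven endothelial tube area in a mixed cell culture, no cutoff stated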); conditions: VEGF-stimulated ADSC/ECFC co-culture, at 10 µM, stronger effect = higher value
[5] = GLP1 release stimulators, primary, NCI-H716, NPC library (AID 1117341;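 active = compound raises GLP1 secretion from the human gut endocrine cells, with no numeric limit stated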); conditions: NCI-H716 cells, at 10 µM, stronger effect = higher value
[6] = HCT116 colon cancer cell growth inhibition, primary screen, CellTiter-Glo luminescence, NPC library (AID 1117342;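 active = compounds that lower survival of HCT116 colon cancer cells in the luminescence readout, no numeric limit stated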); conditions: at 20 µM (top of the series)
[7] = reduced SW480 viability measured with CellTiter-Glo, NPC library, primary (AID 1117343;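 active = compounds that lower viability of the colon cancer cells in the luminescence readout, with no numeric limit stated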); conditions: CellTiter-Glo luminescence; at 20 µM (top of the series)
[8] = NPC library primary testing for decreased DLD-1 cell viability via CellTiter-Glo (AID 1117346;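 active = compounds that lower survival of DLD-1 colon cancer cells in the luminescence readout, no cutoff given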); conditions: DLD-1 viability, CellTiter-Glo luminescence; at 20 µM (top of the series)
[9] = target: 6-phosphogluconate dehydrogenase, decarboxylating (Homo sapiens) (UniProt P52209); experiment: inhibition of human phosphogluconate dehydrogenase – biochemical, recombinant enzyme, NADPH absorbance, primary screen (AID 1159550;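 active = at least 20% inhibition of 6-phosphogluconate dehydrogenase activity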); conditions: recombinant 6PGD, NADPH absorbance 341 nm; at 10 µM; stronger effect = higher value
Chain of 6-phosphogluconate dehydrogenase, decarboxylating (Homo sapiens) (P52209 whole entry, looked up): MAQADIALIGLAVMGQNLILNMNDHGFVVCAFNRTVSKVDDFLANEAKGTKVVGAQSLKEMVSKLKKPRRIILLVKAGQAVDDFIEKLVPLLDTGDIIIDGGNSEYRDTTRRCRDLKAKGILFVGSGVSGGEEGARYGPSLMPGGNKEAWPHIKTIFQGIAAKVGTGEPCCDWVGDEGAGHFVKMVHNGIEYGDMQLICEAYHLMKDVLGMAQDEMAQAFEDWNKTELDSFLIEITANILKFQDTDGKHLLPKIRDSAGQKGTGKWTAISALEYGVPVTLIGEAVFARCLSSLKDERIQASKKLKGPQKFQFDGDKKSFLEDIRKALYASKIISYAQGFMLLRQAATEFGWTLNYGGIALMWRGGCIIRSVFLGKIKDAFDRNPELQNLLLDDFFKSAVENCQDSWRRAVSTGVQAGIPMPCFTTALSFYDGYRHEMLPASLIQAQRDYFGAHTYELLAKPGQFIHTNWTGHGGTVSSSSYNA

[10] = viability loss with induced miR-34 in A549 – imaging, A549 dox-inducible miR-34, nuclei and caspase counts, primary screen (AID 1347080;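 active = compounds whose cell count with miR-34 switched on is under 0.7 times the count with it off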); conditions: A549 miR-34 inducible, Hoechst nuclei count, 48 h
[11] = MELAS cybrid and Rieske KO viability enhancers – cell-based, MELAS cybrids, Rieske KO mouse fibroblasts, CellTiter-Glo, primary screen (AID 1508586;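 active = mean z-score across replicates of 1.96 or higher in either the MELAS or the Rieske mutant cell line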;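 also: z relative to plate mean and SD of compound and empty wells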); conditions: low glucose
[12] = target: NAD(+) hydrolase SARM1 (Homo sapiens) (UniProt Q6SZW1); experiment: blocking NAD cleavage by SARM1 SAM-TIR – cell lysate, NAD-Glo luminescence (AID 1508614;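 active = compound whose remaining NAD level is above about 45 nM, limit read from the data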;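 also: higher remaining NAD means stronger inhibition of SARM1 NADase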); conditions: SAM-TIR HEK293T lysate NADase, at 1 µM, stronger effect = higher value
Chain of NAD(+) hydrolase SARM1 (Homo sapiens) (Q6SZW1 whole entry, looked up): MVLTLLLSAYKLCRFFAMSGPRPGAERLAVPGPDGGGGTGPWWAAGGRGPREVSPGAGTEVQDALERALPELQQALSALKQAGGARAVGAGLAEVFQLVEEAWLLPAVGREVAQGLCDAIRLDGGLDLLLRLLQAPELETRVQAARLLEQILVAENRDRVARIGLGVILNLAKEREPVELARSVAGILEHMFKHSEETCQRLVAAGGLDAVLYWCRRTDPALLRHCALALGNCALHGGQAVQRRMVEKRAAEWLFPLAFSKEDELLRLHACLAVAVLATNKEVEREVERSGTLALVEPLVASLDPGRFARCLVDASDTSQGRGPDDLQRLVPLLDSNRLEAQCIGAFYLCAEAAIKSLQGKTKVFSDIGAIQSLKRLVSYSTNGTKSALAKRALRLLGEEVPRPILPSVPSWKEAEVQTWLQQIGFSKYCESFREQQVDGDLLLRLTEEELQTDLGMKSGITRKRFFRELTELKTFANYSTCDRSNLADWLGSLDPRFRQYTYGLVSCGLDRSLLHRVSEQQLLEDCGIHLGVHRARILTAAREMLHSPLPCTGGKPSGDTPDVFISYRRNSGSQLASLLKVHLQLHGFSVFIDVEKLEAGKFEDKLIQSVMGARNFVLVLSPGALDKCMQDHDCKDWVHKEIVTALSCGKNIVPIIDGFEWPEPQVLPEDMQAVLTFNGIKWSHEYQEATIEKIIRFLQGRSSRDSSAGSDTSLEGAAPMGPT

F380Y = experiment: BK channel mutant inhibitors and activators – cell-based, U2OS BacMam, thallium flux, beta subunits, selectivity assay, profiling panel (AID 1259406); conditions: U2OS BacMam BK variants, at 30 µM;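 also: initial slope of Thallos dye fluorescence rise after thallium is added; log ratio against the mean of 0.3% DMSO vehicle wells on the same plate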
F380Y/beta2Delta = experiment: as above; conditions: U2OS BacMam BK variants, at 30 µM
[13] = target: Calcium-activated potassium channel subunit alpha-1 (Homo sapiens) + Leucine-rich repeat-containing protein 26 (Homo sapiens) (UniProt Q12791+Q2I0M4); experiment: as above; conditions: U2OS BacMam BK variants, F380Y/Slo1WT/gamma1, at 30 µM
Chain of Calcium-activated potassium channel subunit alpha-1 (Homo sapiens) + Leucine-rich repeat-containing protein 26 (Homo sapiens) (Q2I0M4 whole entry, looked up, one chain of several): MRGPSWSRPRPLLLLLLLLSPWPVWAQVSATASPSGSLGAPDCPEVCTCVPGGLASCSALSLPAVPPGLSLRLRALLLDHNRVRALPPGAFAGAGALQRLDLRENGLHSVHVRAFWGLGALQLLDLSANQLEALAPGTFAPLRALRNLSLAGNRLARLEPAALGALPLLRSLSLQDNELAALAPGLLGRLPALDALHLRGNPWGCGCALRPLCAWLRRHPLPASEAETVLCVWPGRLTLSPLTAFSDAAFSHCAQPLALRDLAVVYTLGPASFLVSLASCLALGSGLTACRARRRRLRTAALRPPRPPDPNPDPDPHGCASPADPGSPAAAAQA

R275C = experiment: as above; conditions: U2OS BacMam BK variants, at 30 µM
R275C/beta1 = experiment: as above; conditions: U2OS BacMam BK variants, at 30 µM
R275C/beta2Delta = experiment: as above; conditions: U2OS BacMam BK variants, at 30 µM
[14] = target: Mitogen-activated protein kinase 7 (Homo sapiens) (UniProt Q13164); experiment: Gal4-ERK5 driven luciferase induction – cell-based, HTS, primary screen (AID 1508626;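 active = luciferase signal above three times the same-plate solvent-only control wells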;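 also: luciferase driven by Gal4-ERK5 fusion binding five Gal4 sites before minimal TATA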); conditions: HeLa Gal4-ERK5 transactivation, 18 h, at 5 µM, stronger effect = higher value
Chain of Mitogen-activated protein kinase 7 (Homo sapiens) (Q13164 whole entry, looked up, the tested form may be a part): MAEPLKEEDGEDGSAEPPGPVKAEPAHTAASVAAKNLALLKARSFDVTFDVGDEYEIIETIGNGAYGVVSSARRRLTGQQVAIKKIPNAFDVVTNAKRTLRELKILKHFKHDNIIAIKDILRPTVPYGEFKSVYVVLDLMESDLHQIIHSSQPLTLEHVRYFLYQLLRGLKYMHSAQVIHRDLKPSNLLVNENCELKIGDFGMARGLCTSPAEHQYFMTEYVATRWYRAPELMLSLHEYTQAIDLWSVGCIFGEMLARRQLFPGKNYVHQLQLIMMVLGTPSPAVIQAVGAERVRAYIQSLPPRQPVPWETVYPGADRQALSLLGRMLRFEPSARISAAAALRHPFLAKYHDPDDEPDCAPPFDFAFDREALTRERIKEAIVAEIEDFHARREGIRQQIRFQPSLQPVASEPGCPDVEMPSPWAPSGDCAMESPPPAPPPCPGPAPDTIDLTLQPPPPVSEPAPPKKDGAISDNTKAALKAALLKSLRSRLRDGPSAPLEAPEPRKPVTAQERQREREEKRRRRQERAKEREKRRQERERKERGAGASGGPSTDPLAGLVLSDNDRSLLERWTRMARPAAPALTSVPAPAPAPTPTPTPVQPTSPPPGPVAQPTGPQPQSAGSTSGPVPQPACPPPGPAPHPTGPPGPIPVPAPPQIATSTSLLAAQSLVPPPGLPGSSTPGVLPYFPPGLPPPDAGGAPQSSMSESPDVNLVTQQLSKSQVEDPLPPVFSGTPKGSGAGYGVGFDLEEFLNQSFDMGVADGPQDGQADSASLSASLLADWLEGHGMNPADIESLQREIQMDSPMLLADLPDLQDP

[15] = EMT-state selective cytotoxicity in co-culture – imaging, PC-3E GFP, TEM4-18 mCherry, primary screen (AID 1345086;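 active = compounds killing one labelled cell type while sparing the other, by normalised counts and ratio limits, not self-fluorescent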;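 as to all read-outs here: cells exposed to compound for 72 h before imaging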;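 as to red/green cell ratio (normalised): normalised mesenchymal count divided by normalised epithelial count so high means epithelial killing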); conditions: PC-3E GFP / TEM4-18 mCherry co-culture, imaging cell counts, at 1 µM; for red/green cell ratio (normalised): actives lie on both sides, counts scaled to control wells, 1 = unselective
[16] = stronger effect = lower value, cell number ratio, induced over uninduced
[17] = measured here: relative caspase fold change +Dox/-Dox
[18] = measured here: total cells with miR-34 induction, stronger effect = lower value
[19] = measured here: total cells without miR-34 induction
[20] = MELAS cybrid survival, CellTiter-Glo 48 h, stronger effect = higher value
[21] = Rieske KO mouse fibroblast survival, CellTiter-Glo 72 h
[22] = measured here: epithelial PC-3E GFP cell survival
[23] = measured here: mesenchymal TEM4-18 mCherry cell survival

Cc1cccc(Nc2ccncc2S(=O)(=O)NC(=O)NC(C)C)c1
8770 and 10100: cell count [10, 18]
inactive: nuclear beta-catenin stimulation ([1]; at 10 µM) -1.1% | insulin secretion stimulation [2] 5% | viability decrease [3] -8.2% | tube area decrease [4] -9.9% | GLP1 secretion stimulation [5] -2% | inhibition of viability [6] -1.7% | viability decrease (inhibition) [7] -0.7% | viability decrease (inhibition) [8] -9.6% | inhibition [9] -8.28% | fold change [10, 16] 0.955 and 0.95 | z-score [11, 20] -0.921 | remaining NAD [12] 10 nM | log fold change Tl+ flux (F380Y) 0.0355 | log fold change Tl+ flux (F380Y/beta2Delta) -0.0041 | log fold change Tl+ flux [13] -0.0447 | log fold change Tl+ flux (R275C/beta1) 0.0246 | log fold change Tl+ flux (R275C/beta2Delta) 0.0124
-0.333: z-score [11, 21]
active: log fold change Tl+ flux (R275C) -0.147
9180 and 10600: cell count [10, 19]
0.599 and 1.15: fold change [10, 17]
-0.1%: nuclear beta-catenin stimulation ([1]; stimulation, at 2 µM)

CC(COc1ccccc1)NC(C)C(O)c1ccc(O)cc1 (stereo not drawn)
inactive: nuclear beta-catenin stimulation ([1]; at 10 µM) 2.4% | insulin secretion stimulation [2] 3% | viability decrease [3] -3.4% | tube area decrease [4] 15.3% | GLP1 secretion stimulation [5] 2.4% | inhibition of viability [6] 18.7% | viability decrease (inhibition) [7] 42.3% | viability decrease (inhibition) [8] -4.6% | inhibition [9] 0.0758% | fold change [10, 16] 0.93 and 0.88 | z-score [11, 20] 0.843 | remaining NAD [12] 10 nM | luciferase signal [14] 72 AU | log fold change Tl+ flux (F380Y) -0.000146 | log fold change Tl+ flux (F380Y/beta2Delta) 0.0627 | log fold change Tl+ flux [13] -0.0341 | log fold change Tl+ flux (R275C) 0.0486 | log fold change Tl+ flux (R275C/beta1) 0.000959 | log fold change Tl+ flux (R275C/beta2Delta) 0.0577
0.798: z-score [11, 21]
1.41 and 1.05: fold change [10, 17]
10800 and 9240: cell count [10, 19]
10000 and 8140: cell count [10, 18]
-1%: nuclear beta-catenin stimulation ([1]; stimulation, at 2 µM)

COc1cc([C@@H]2c3cc4c(cc3[C@H](O)[C@H]3COC(=O)[C@H]23)OCO4)cc(OC)c1OC
1.94: z-score [11, 21]
77%: nuclear beta-catenin stimulation ([1]; stimulation, at 2 µM)
2300 and 1910 and 1870: cell count [10, 18]
0.525 and 0.993 and 1.97: fold change [10, 17]
active: nuclear beta-catenin stimulation ([1]; at 10 µM) 81% | viability decrease [3] 102% | tube area decrease [4] 109% | inhibition of viability [6] 73.1% | viability decrease (inhibition) [8] 64%
2200 and 1830 and 1900: cell count [10, 19]
inactive: insulin secretion stimulation [2] 1.25% | GLP1 secretion stimulation [5] 2% | viability decrease (inhibition) [7] 49.9% | inhibition [9] 10.7% | fold change [10, 16] 1.05 and 1.04 and 0.981 | z-score [11, 20] -2.59 | remaining NAD [12] 10 nM | luciferase signal [14] 92 AU | log fold change Tl+ flux (F380Y) 0.0196 | log fold change Tl+ flux (F380Y/beta2Delta) 0.00366 | log fold change Tl+ flux [13] 0.0135 | log fold change Tl+ flux (R275C) -0.0185 | log fold change Tl+ flux (R275C/beta1) 0.0124 | log fold change Tl+ flux (R275C/beta2Delta) 0.0291

C[C@]12CCC(=O)C=C1CC[C@@H]1[C@@H]2[C@@H](O)C[C@@]2(C)[C@H]1CC[C@]2(O)C(=O)COC(=O)CCC(=O)O
inactive: nuclear beta-catenin stimulation ([1]; at 10 µM) 0.9% | insulin secretion stimulation [2] 1.4% | viability decrease [3] 0.2% | tube area decrease [4] 5.6% | GLP1 secretion stimulation [5] -1.5% | inhibition of viability [6] 6.6% | viability decrease (inhibition) [7] -13.6% | viability decrease (inhibition) [8] 13.1% | inhibition [9] 1.94% | fold change [10, 16] 0.985 | remaining NAD [12] 10 nM | luciferase signal [14] 96 AU | log fold change Tl+ flux (F380Y) 0.0328 | log fold change Tl+ flux (F380Y/beta2Delta) 0.00491 | log fold change Tl+ flux [13] 0.0102 | log fold change Tl+ flux (R275C) 0.0834 | log fold change Tl+ flux (R275C/beta1) 0.0319 | log fold change Tl+ flux (R275C/beta2Delta) 0.0103
1.65: fold change [10, 17]
7270: cell count [10, 19]
3%: nuclear beta-catenin stimulation ([1]; stimulation, at 2 µM)
7160: cell count [10, 18]

Cc1cccc(CN2CCN(C(c3ccccc3)c3ccc(Cl)cc3)CC2)c1 (stereo not drawn)
2.01 and 1.32 and 1.69: fold change [10, 17]
active: viability decrease [3] 77.3% | inhibition of viability [6] 83.5% | viability decrease (inhibition) [7] 116% | viability decrease (inhibition) [8] 87.8%
-0.6%: nuclear beta-catenin stimulation ([1]; stimulation, at 2 µM)
inactive: nuclear beta-catenin stimulation ([1]; at 10 µM) 5.6% | insulin secretion stimulation [2] -1.7% | tube area decrease [4] 33.4% | GLP1 secretion stimulation [5] -2.1% | inhibition [9] -14.5% | fold change [10, 16] 0.91 and 0.869 and 0.905 | z-score [11, 20] -0.845 | remaining NAD [12] 10 nM | luciferase signal [14] 96 AU | log fold change Tl+ flux (F380Y) 0.0137 | log fold change Tl+ flux (F380Y/beta2Delta) 0.0401 | log fold change Tl+ flux [13] -0.0345 | log fold change Tl+ flux (R275C) 0.00971 | log fold change Tl+ flux (R275C/beta1) -0.0498 | log fold change Tl+ flux (R275C/beta2Delta) 0.0052
9040 and 10700 and 11700: cell count [10, 19]
8220 and 9250 and 10600: cell count [10, 18]
-0.151: z-score [11, 21]

CCS(=O)(=O)CCn1c([N+](=O)[O-])cnc1C
inactive: nuclear beta-catenin stimulation ([1]; at 10 µM) 0.7% | insulin secretion stimulation [2] -2% | viability decrease [3] -16.5% | tube area decrease [4] -0.1% | GLP1 secretion stimulation [5] 2.3% | inhibition of viability [6] 6.2% | viability decrease (inhibition) [7] -14.6% | viability decrease (inhibition) [8] -1.25% | inhibition [9] -3.03% | red/green cell ratio (normalised) [15] 0.88 | z-score [11, 20] -0.299 and 0.791 and -0.0778 | remaining NAD [12] 10 nM | luciferase signal [14] 36 AU | log fold change Tl+ flux (F380Y) 0.0247 | log fold change Tl+ flux (F380Y/beta2Delta) -0.0231 | log fold change Tl+ flux [13] -0.0103 | log fold change Tl+ flux (R275C) 0.0103 | log fold change Tl+ flux (R275C/beta1) -0.0101 | log fold change Tl+ flux (R275C/beta2Delta) -0.0183
-0.288 and 0.13 and -0.654: z-score [11, 21]
1.12: normalised cell number [15, 23]
1.27: normalised cell number [15, 22]
0.6%: nuclear beta-catenin stimulation ([1]; stimulation, at 2 µM)

CN[C@@H]1[C@H](O)[C@H](NC)[C@H]2O[C@@]3(O)C(=O)C[C@@H](C)O[C@H]3O[C@@H]2[C@H]1O
1.31: normalised cell number [15, 23]
0.169 and 0.769: z-score [11, 21]
3.5%: nuclear beta-catenin stimulation ([1]; stimulation, at 2 µM)
active: GLP1 secretion stimulation [5] 23.7% | log fold change Tl+ flux (R275C) 0.108
0.94: normalised cell number [15, 22]
inactive: nuclear beta-catenin stimulation ([1]; at 10 µM) 0.2% | insulin secretion stimulation [2] -0.2% | viability decrease [3] 12.5% | tube area decrease [4] -8.4% | inhibition of viability [6] 6.2% | viability decrease (inhibition) [7] 12.1% | viability decrease (inhibition) [8] 3.7% | inhibition [9] -6.86% | red/green cell ratio (normalised) [15] 1.39 | z-score [11, 20] 0.0203 and 0.894 | remaining NAD [12] 10 nM | luciferase signal [14] 44 AU | log fold change Tl+ flux (F380Y) -0.0285 | log fold change Tl+ flux (F380Y/beta2Delta) -0.0192 | log fold change Tl+ flux [13] 0.021 | log fold change Tl+ flux (R275C/beta1) 0.0857 | log fold change Tl+ flux (R275C/beta2Delta) -0.00159
